According to PubChem BioAssay AID1159580 (chemical genetic matrix, 2015):
“And” between values parts separate entries of the source, which are not always exact repeats. Equal entries are not always repeated. Among all 5,500 compounds or so, about 2,000 (36%) were called active. Inconclusive results (about 18%) are left out. No stated cut-off is given here; in the data, active means normalized growth mostly below about 0.91 (no sharp cut-off); inconclusive means no clear call, values can overlap the other calls; inactive means mostly above about 0.92. The list shows a part of the results.

Experiment: chemical genetic growth profiling, strain panel (AID 1159580);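 further: tested at 20 µM; growth read once vehicle control cultures reached saturation at 30 °C; 1 = growth at the plate median or of vehicle wells; lower values mean less growth of the strain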
Details: S. cerevisiae deletion strains, growth OD

Measured: normalized growth

NS(=O)(=O)c1cc2c(cc1Cl)NCNS2(=O)=O
inactive: locus YAL013W, strain DEP1, hits give low values 1.01 | locus YAL021C, strain ccr4, hits give low values 1 | locus YAL026C, strain drs2, hits give low values 1.01 | locus YAL030W, strain snc1, hits give low values 1 | locus YAL040C, strain CLN3, hits give low values 1.01 | locus YBL061C, strain skt5, hits give low values 0.995 | locus YBR009C, strain hhf1, hits give low values 0.996 | locus YBR021W, strain FUR4, hits give low values 0.994 | locus YBR023C, strain chs3, hits give low values 0.984 | locus YBR171W, strain sec66, hits give low values 0.997 | locus YBR229C, strain ROT2, hits give low values 1 | locus YBR231C, strain swc5, hits give low values 0.976 | locus YBR279W, strain paf1, hits give low values 0.999 | locus YCL011C, strain gbp2, hits give low values 1 | locus YCL016C, strain dcc1, hits give low values 0.971 | locus YCL029C, strain bik1, hits give low values 0.996 | locus YCL061C, strain MRC1 (second series), hits give low values 1.01 | locus YCL061C, strain MRC1, hits give low values 0.999 | locus YCL069W, strain vba3, hits give low values 0.993 | locus YCR088W, strain abp1, hits give low values 0.995 | locus YDL005C, strain med2, hits give low values 0.984 | locus YDL035C, strain GPR1, hits give low values 1.02 | locus YDL040C, strain nat1, hits give low values 1 | locus YDL074C, strain BRE1, hits give low values 0.989 | locus YDL101C, strain DUN1, hits give low values 1.01 | locus YDL134C, strain PPH21, hits give low values 1.01 | locus YDL185W, strain tfp1, hits give low values 0.998 | locus YDL192W, strain arf1, hits give low values 0.999 | locus YDR001C, strain nth1, hits give low values 0.996 | locus YDR069C, strain doa4, hits give low values 1.03 | locus YDR101C, strain arx1, hits give low values 1.03 | locus YDR137W, strain rgp1, hits give low values 0.97 | locus YDR159W, strain sac3, hits give low values 1 | locus YDR162C, strain NBP2, hits give low values 1.01 | locus YDR195W, strain ref2 0.982 | locus YDR297W, strain sur2, hits give low values 1 | locus YDR318W, strain mcm21, hits give low values 0.991 | locus YDR334W, strain swr1, hits give low values 1 | locus YDR335W, strain msn5, hits give low values 1 | locus YDR363W, strain ESC2, hits give low values 1.02 | locus YDR388W, hits give low values 0.993 | locus YDR392W, strain spt3, hits give low values 0.962 | locus YDR502C, strain sam2, hits give low values 0.994 | locus YEL003W, strain gim4, hits give low values 1.01 | locus YEL037C, strain rad23, hits give low values 0.992 | locus YEL061C, strain CIN8 (second series), hits give low values 0.991 | locus YEL061C, strain CIN8, hits give low values 1 | locus YER002W, strain NOP16, hits give low values 0.996 | locus YER015W, strain faa2, hits give low values 0.983 | locus YER016W, strain bim1, hits give low values 1.01 | locus YER110C, hits give low values 0.998 | locus YER111C, strain swi4, hits give low values 0.992 | locus YER155C, strain BEM2 (second series), hits give low values 1.02 | locus YER155C, strain BEM2, hits give low values 1.01 | locus YER167W, strain BCK2, hits give low values 1 | locus YFR010W, strain ubp6, hits give low values 1 | locus YGL078C, strain dbp3, hits give low values 0.997 | locus YGL086W, strain mad1, hits give low values 0.999 | locus YGL167C, strain pmr1, hits give low values 1 | locus YGL173C, strain kem1, hits give low values 0.996 | locus YGL227W, strain vid30, hits give low values 0.996 | locus YGL240W, strain doc1, hits give low values 1 | locus YGL248W, strain PDE1, hits give low values 1 | locus YGL253W, strain hxk2, hits give low values 1 | locus YGR078C, strain PAC10, hits give low values 1.01 and 0.993 | locus YGR135W, strain pre9, hits give low values 0.984 | locus YGR229C, strain SMI1, hits give low values 1.01 | locus YGR252W, strain gcn5, hits give low values 0.969 | locus YHR013C, strain ard1, hits give low values 0.999 | locus YHR027C, strain rpn1, hits give low values 0.99 | locus YHR030C, strain SLT2, hits give low values 1.01 and 0.971 | locus YHR079C, strain IRE1 (second series), hits give low values 0.996 | locus YHR079C, strain IRE1, hits give low values 0.962 | locus YHR094C, strain hxt1, hits give low values 0.993 | locus YHR129C, strain ARP1, hits give low values 1 | locus YHR142W, strain chs7, hits give low values 0.994 | locus YHR200W, strain rpn10, hits give low values 1 | locus YIL066C, strain RNR3, hits give low values 1.01 | locus YIL073C, strain SPO22, hits give low values 1.01 | locus YIL125W, strain kgd1, hits give low values 0.996 | locus YIR030C, strain dcg1, hits give low values 1 | locus YJL092W, strain hpr5, hits give low values 1 | locus YJL095W, strain BCK1 (second series), hits give low values 1 | locus YJL095W, strain BCK1, hits give low values 1.01 and 0.976 | locus YJL115W, strain asf1, hits give low values 1.01 | locus YJL129C, strain trk1, hits give low values 1 | locus YJL134W, strain LCB3, hits give low values 1.01 | locus YJL154C, strain vps35, hits give low values 0.995 | locus YJL164C, strain tpk1, hits give low values 0.995 | locus YJL166W, strain qcr8, hits give low values 0.999 | locus YJL168C, strain set2, hits give low values 0.993 | locus YJL187C, strain SWE1 (second series), hits give low values 1.01 | locus YJL187C, strain SWE1, hits give low values 0.998 | locus YJR043C, strain POL32, hits give low values 1.02 | locus YJR066W, strain TOR1, hits give low values 0.937 | locus YJR075W, strain HOC1, hits give low values 1.01 | locus YKL009W, strain mrt4, hits give low values 1.01 | locus YKL068W, hits give low values 1 | locus YKL085W, strain MDH1 (second series), hits give low values 0.994 | locus YKL085W, strain MDH1, hits give low values 0.994 | locus YKL160W, strain elf1, hits give low values 0.988 | locus YKL190W, strain CNB1, hits give low values 1.01 | locus YKR001C, strain vps1, hits give low values 1.01 | locus YKR026C, strain gcn3, hits give low values 0.997 | locus YKR091W, strain srl3, hits give low values 0.997 | locus YLL001W, strain dnm1, hits give low values 0.98 | locus YLL026W, hits give low values 1 | locus YLL041C, strain sdh2, hits give low values 0.997 | locus YLR027C, strain aat2, hits give low values 1.01 | locus YLR039C, strain RIC1, hits give low values 0.936 | locus YLR058C, strain SHM2, hits give low values 0.989 | locus YLR102C, strain apc9, hits give low values 0.993 | locus YLR113W, strain HOG1, hits give low values 0.989 | locus YLR221C, strain rsa3, hits give low values 0.963 | locus YLR258W, strain gsy2, hits give low values 0.996 | locus YLR262C, strain YPT6 (second series), hits give low values 0.992 | locus YLR262C, strain YPT6, hits give low values 1.01 | locus YLR268W, strain sec22, hits give low values 0.991 | locus YLR320W, strain mms22, hits give low values 0.998 | locus YLR330W, strain CHS5, hits give low values 1.01 | locus YLR342W, strain FKS1 (second series), hits give low values 1.02 | locus YLR342W, strain FKS1, hits give low values 1 | locus YLR357W, strain rsc2, hits give low values 1.01 | locus YLR370C, strain arc18, hits give low values 0.983 | locus YLR371W, strain rom2, hits give low values 1 | locus YLR384C, strain iki3, hits give low values 0.996 | locus YLR418C, strain cdc73, hits give low values 0.978 | locus YML016C, strain PPZ1, hits give low values 1.01 | locus YML032C, strain rad52, hits give low values 1 | locus YML120C, strain ndi1, hits give low values 0.978 | locus YML124C, strain tub3, hits give low values 0.999 | locus YMR058W, strain fet3, hits give low values 0.998 | locus YMR078C, strain ctf18, hits give low values 0.993 | locus YMR125W, strain sto1, hits give low values 1 | locus YMR129W, hits give low values 0.995 | locus YMR205C, strain PFK2, hits give low values 0.992 | locus YMR223W, strain ubp8, hits give low values 0.985 | locus YMR231W, strain pep5, hits give low values 0.996 | locus YMR263W, strain SAP30, hits give low values 1.01 | locus YMR307W, strain GAS1, hits give low values 0.999 | locus YNL067W, strain RPL9B, hits give low values 1.01 | locus YNL071W, strain lat1, hits give low values 1 | locus YNL128W, strain TEP1, hits give low values 1.02 | locus YNL153C, strain GIM3, hits give low values 1.01 and 1.02 | locus YNL175C, strain NOP13, hits give low values 1.02 | locus YNL183C, strain NPR1, hits give low values 0.956 | locus YNL197C, strain WHI3, hits give low values 1 | locus YNL209W, strain ssb2, hits give low values 0.998 | locus YNL224C, strain SQS1, hits give low values 0.996 | locus YNL233W, strain BNI4, hits give low values 1.01 | locus YNL248C, strain rpa49, hits give low values 1.01 | locus YNL250W, strain rad50, hits give low values 0.987 | locus YNL271C, strain bni1, hits give low values 0.991 | locus YNL298W, strain CLA4, hits give low values 1 | locus YNL307C, strain MCK1, hits give low values 0.999 | locus YNL322C, strain KRE1 (second series), hits give low values 0.993 | locus YNL322C, strain KRE1, hits give low values 1 and 1.01 | locus YNR049C, strain mso1, hits give low values 1 | locus YNR052C, strain pop2, hits give low values 0.999 | locus YOL006C, strain TOP1, hits give low values 1.03 | locus YOL012C, strain htz1 0.74 | locus YOL147C, strain pex11, hits give low values 0.993 | locus YOR001W, strain rrp6, hits give low values 1.04 | locus YOR061W, strain CKA2, hits give low values 1 | locus YOR069W, strain VPS5, hits give low values 1.01 | locus YOR070C, strain gyp1, hits give low values 0.994 | locus YOR080W, strain dia2, hits give low values 1 | locus YOR083W, strain WHI5 (second series), hits give low values 0.981 | locus YOR083W, strain WHI5, hits give low values 0.988 | locus YOR106W, strain vam3, hits give low values 1.01 | locus YOR136W, strain idh2, hits give low values 0.997 | locus YOR144C, strain elg1, hits give low values 0.994 | locus YOR184W, strain ser1, hits give low values 0.994 | locus YOR231W, strain MKK1, hits give low values 0.972 | locus YOR265W, strain rbl2, hits give low values 0.997 | locus YOR270C, strain vph1, hits give low values 1.03 | locus YOR290C, strain snf2, hits give low values 0.956 | locus YOR316C, strain cot1, hits give low values 0.996 | locus YPL051W, strain arl3, hits give low values 1 | locus YPL055C, strain LGE1, hits give low values 1.02 | locus YPL078C, strain atp4, hits give low values 0.994 | locus YPL106C, strain sse1, hits give low values 0.979 | locus YPL240C, strain hsp82, hits give low values 1 | locus YPL241C, strain CIN2, hits give low values 1.01 | locus YPL256C, strain CLN2, hits give low values 0.986 | locus YPR119W, strain clb2, hits give low values 0.992 | locus YPR141C, strain kar3, hits give low values 1 | locus YPR163C, strain tif3, hits give low values 0.994 | locus YPR167C, strain met16, hits give low values 1 | strain wtn01, hits give low values 0.984
